# In PubChem BioAssay:
# Active and inactive are the calls of the source.
# Assays:
# [1] = small molecules captured by biotinylated probe aFSTL3 – biochemical, small-molecule microarray, fluorescence 635/667, stem cell growth factor project, primary screen (AID 1064); conditions: higher = more signal;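 also: measures binding of the biotinylated anti-FSTL3 antibody to printed compounds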
# [2] = binders from COS7 lysate, DM2A8 probe, primary screen, torsin A project, cell lysate, small-molecule microarray, fluorescence 635/667 (AID 1065); conditions: higher = more signal, COS7 lysate expressing mutant human TOR1A
# [3] = small molecules captured by biotinylated probe aFGF2 – biochemical, small-molecule microarray, fluorescence 635/667, stem cell growth factor project, primary screen (AID 1067); conditions: higher = more signal;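 also: measures binding of biotinylated aFGF2 protein to printed compounds on slides; z-score merges feature fluorescence and signal-to-noise across triplicate slides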
# [4] = small molecules captured by biotinylated probe aFGF10 – biochemical, small-molecule microarray, fluorescence 635/667, stem cell growth factor project, primary screen (AID 1071); conditions: higher = more signal;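 also: score merges 667 nm spot intensity and signal to noise from triplicate slides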
# [5] = biological target: Neurogenic locus notch homolog protein 2 (Homo sapiens) (UniProt Q04721); assay: small molecules binding Notch2 protein – biochemical, small-molecule microarray, 635 nm fluorescence, stem cell growth factors, primary screen (AID 1073); conditions: higher = more signal
# Chain of Neurogenic locus notch homolog protein 2 (Homo sapiens) (Q04721 whole entry, looked up, canonical isoform): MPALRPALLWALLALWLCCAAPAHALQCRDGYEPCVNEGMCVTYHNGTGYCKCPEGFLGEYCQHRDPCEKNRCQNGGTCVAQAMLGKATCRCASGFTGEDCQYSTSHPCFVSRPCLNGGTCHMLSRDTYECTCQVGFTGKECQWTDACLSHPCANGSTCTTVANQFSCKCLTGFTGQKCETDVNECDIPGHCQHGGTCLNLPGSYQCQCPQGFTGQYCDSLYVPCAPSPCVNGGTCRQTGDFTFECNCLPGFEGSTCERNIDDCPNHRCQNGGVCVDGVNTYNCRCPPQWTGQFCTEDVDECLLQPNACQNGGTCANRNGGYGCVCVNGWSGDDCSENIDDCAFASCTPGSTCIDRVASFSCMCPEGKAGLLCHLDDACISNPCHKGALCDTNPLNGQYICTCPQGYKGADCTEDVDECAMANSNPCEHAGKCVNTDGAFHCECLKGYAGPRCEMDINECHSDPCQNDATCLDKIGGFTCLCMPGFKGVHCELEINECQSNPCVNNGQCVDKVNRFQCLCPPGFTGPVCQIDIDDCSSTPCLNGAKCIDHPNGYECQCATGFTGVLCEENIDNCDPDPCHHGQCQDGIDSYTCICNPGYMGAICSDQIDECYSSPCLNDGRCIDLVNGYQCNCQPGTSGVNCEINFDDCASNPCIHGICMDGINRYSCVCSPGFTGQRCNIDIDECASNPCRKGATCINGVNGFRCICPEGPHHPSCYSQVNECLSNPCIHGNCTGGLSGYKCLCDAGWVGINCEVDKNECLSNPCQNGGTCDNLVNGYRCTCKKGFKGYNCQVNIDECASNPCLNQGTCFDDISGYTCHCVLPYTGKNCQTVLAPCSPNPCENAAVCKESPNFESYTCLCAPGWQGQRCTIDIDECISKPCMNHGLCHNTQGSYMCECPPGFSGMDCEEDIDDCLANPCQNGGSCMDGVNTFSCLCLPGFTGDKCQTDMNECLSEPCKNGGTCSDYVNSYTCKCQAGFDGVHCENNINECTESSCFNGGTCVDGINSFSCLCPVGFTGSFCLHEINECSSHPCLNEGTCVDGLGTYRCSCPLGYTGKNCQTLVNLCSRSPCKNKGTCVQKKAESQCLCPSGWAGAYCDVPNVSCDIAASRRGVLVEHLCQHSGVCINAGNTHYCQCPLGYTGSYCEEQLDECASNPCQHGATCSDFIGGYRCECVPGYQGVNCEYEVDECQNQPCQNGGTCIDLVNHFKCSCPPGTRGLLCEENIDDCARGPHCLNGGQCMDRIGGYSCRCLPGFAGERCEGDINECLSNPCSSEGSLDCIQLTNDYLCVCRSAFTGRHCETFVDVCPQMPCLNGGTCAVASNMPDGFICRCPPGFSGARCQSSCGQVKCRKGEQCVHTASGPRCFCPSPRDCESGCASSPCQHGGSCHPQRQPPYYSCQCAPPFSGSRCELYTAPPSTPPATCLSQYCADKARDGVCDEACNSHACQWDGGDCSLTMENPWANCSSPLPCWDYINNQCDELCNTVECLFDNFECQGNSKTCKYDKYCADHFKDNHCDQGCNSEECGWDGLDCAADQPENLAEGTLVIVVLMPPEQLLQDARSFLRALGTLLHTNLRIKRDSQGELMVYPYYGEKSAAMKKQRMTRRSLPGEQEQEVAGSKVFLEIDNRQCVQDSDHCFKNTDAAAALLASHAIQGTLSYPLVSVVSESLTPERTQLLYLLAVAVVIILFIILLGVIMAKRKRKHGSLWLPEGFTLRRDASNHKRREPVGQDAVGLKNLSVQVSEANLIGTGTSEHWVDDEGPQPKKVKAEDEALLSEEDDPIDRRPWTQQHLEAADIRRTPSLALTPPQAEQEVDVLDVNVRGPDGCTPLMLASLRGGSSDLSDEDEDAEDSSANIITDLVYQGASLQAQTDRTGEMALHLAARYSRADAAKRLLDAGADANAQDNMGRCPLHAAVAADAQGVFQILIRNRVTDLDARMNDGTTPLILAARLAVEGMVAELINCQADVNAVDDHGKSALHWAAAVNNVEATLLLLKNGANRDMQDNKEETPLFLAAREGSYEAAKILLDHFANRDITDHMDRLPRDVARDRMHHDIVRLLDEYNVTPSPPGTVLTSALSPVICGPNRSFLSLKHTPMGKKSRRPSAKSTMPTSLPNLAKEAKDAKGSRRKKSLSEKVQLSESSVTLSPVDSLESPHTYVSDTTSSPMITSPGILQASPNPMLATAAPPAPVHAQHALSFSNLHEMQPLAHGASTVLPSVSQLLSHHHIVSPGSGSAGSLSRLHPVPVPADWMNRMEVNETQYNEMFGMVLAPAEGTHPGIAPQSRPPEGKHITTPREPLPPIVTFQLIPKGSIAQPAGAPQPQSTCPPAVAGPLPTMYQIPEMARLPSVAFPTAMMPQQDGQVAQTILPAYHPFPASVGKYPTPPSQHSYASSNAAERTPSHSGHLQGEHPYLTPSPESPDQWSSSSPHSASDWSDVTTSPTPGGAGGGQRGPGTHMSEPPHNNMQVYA
# [6] = biological target: Pro-neuregulin-1, membrane-bound isoform (Homo sapiens) (UniProt Q02297); assay: small molecules binding neuregulin-1 protein – biochemical, small-molecule microarray, fluorescence 635/667, psychiatric disease protein project, primary screen (AID 1075); conditions: NRG1 binding, 635 nm fluorescence, higher = more signal;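 also: score combines 667 nm spot fluorescence with signal to noise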
# Chain of Pro-neuregulin-1, membrane-bound isoform (Homo sapiens) (Q02297 whole entry, looked up, the tested form may be a part, canonical isoform): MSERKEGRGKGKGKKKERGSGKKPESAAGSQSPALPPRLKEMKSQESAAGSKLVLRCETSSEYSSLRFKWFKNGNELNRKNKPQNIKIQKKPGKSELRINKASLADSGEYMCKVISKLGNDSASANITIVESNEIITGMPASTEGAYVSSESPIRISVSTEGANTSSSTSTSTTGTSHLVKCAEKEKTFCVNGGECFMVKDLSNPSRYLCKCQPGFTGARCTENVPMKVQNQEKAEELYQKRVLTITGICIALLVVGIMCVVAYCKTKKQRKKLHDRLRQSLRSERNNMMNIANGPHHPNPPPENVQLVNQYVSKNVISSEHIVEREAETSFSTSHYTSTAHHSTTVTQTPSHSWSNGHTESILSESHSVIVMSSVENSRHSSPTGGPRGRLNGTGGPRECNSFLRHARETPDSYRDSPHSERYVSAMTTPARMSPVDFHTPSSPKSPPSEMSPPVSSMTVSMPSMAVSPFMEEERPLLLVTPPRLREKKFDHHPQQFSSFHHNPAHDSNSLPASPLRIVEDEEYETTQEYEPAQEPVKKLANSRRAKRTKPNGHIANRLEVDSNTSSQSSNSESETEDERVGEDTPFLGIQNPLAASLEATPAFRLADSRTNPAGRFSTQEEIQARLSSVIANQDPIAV
# [7] = system: Neuregulin-1 EGF-like domain; assay: small molecules binding NRG1 EGF domain – biochemical, small-molecule microarray, 635 nm fluorescence, primary screen (AID 1081); conditions: higher = more signal;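 also: binding of the protein to compounds printed on small-molecule microarray slides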
# [8] = FRG1 expression reporter modulators in myotubes – cell-based, C2C12 myotubes, firefly/Renilla luciferase, luminescence, FRG1 inhibition for FSHD, primary screen (AID 1084); conditions: FRG1 promoter luciferase, higher = more signal, called active from +8 up or from −8 down
# [9] = small molecules captured by biotinylated probe aFST – biochemical, small-molecule microarray, fluorescence 635/667, stem cell growth factor project, primary screen (AID 1086); conditions: higher = more signal;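 also: score merges 667 nm fluorescence with signal-to-noise of each printed compound spot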
# [10] = binders of probe aHhip on microarray, primary screen, stem cell growth factor project, biochemical, small-molecule microarray, fluorescence 635/667 (AID 1087); conditions: higher = more signal;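 also: score merges spot fluorescence at 667nm with spot signal to noise ratio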
SMILES,composite z-score [1],composite z-score [2],composite z-score [3],composite z-score [4],composite z-score [5],composite z-score [6],composite z-score [7],z-score [8],composite z-score [9],composite z-score [10]
C=C(CCCC)/C(=C/C[C@H](OC(=O)c1ccncc1)c1cccc(OCCO)c1)c1cc(C(=O)OC)ccc1OC,-0.195,0.422,0.0346,1.05,-0.0883,0.0742,0.952,5.01 (inactive),0.104,0.0854
CC(c1ccccc1)C(O)C1C=CC2C(=O)N(C)C(=O)C2N1N(c1ccccc1)c1ccccc1 (stereo not given),1,0.23,0.0395,-0.167,1.08,0.504,1.03,-0.206 (inactive),0.657,-0.0024
COCCOC(=O)N1C(=O)[C@@]2(c3cc(C#CC4(O)CCCCCC4)ccc31)[C@H](C(=O)N1CCCCCCC1)[C@H]1C(=O)O[C@H](c3ccccc3)[C@H](c3ccccc3)N1[C@@H]2c1ccc(O)cc1,3.29,0.536,0.416,0.345,0.899,0.768,1.2,-0.492 (inactive),2.81,1.11
C=CCNC(=O)[C@H]1[C@@H]2C(=O)O[C@@H](c3ccccc3)[C@@H](c3ccccc3)N2[C@@H](c2ccccc2OCCO)[C@]12C(=O)N(C(=O)OCCOC)c1ccc(C#CCC(C(=O)OC)C(=O)OC)cc12,-0.257,0.864,0.0556,0.408,1.34,1.47,1.22,-0.678 (inactive),0.336,0.276
CCCC=C(CCC)[C@@H](NS(=O)(=O)c1cccc(C(F)(F)F)c1)c1ccc(C(=O)OC)cc1,2.23,0.131,0.731,-0.0446,0.318,-0.0702,0.53,2.49 (inactive),2.13,0.171
CO[C@@H]1COC(=O)[C@@H]2CCCN2C(=O)CC=C[C@@H](C)[C@H](OC)COC(=O)[C@@H]2CCCN2C(=O)CC=C[C@H]1C,-0.614,0.164,-0.113,0.0311,-0.545,-0.312,0.732,0.47 (inactive),-0.0975,0.347
O=C1C2C=CC(C(O)C(c3ccccc3)c3ccccc3)N(Nc3ccc([N+](=O)[O-])cc3)C2C(=O)N1c1ccccc1 (stereo not given),0.141,0.311,0.138,1.16,1.64,1.84,1.27,0.117 (inactive),1.37,-0.0994
COC(=O)Cn1c(C(=O)N2CCCC2)cc2c1C[C@H]1CN(C(=O)c3ccccc3)[C@@](Cc3ccccc3)(C(=O)OC)[C@@H]21,0.0841,-0.0841,0.0915,0.381,1.56,1.96,1.17,1.07 (inactive),0.76,-0.119
CO[C@H]1O[C@H](CO)[C@@H](OC(=O)Nc2ccccc2)[C@H](OC(=O)Nc2ccc3c(c2)OCO3)[C@@H]1OC(=O)Nc1ccc2c(c1)OCO2,0.304,1.66,-0.0784,0.158,0.288,1.77,1.29,2.25 (inactive),0.474,-0.191
NC(=O)NCC#Cc1ccc2c(c1)[C@]1(C(=O)N2)[C@H](C(=O)N2CCCCCCC2)[C@H]2C(=O)O[C@H](c3ccccc3)[C@H](c3ccccc3)N2[C@@H]1c1ccccc1OCCO,3.86,2.03,0.876,0.921,1.43,1.92,0.589,0.423 (inactive),3.38,0.526
CO[C@]12C=C(Br)[C@@H](C[C@@H]1c1ccccc1)[C@@]1(CO1)C2=O,-0.407,0.215,-0.0336,0.229,0.308,-0.115,-0.356,-0.358 (inactive),0.0254,0.0274
C=C(CCCC)/C(=C/C[C@@H](OC(=O)c1ccncc1)c1cccc(OCCO)c1)c1cc(C(=O)OC)ccc1OC,-0.0606,0.522,0.0211,0.291,0.535,1.38,1.26,9.67 (active),0.223,0.0722
CCC#CCN(Cc1ccccc1Br)[C@H](/C=C/c1ccccc1)[C@@H](O)Cc1ccccc1,1.78,-0.387,-0.176,-0.61,-1.52,-0.0939,-0.11,-0.227 (inactive),-0.465,-0.271
Cc1ccc([C@@H]2CC=C(C(=O)O)[C@H](c3ccccc3)N2S(=O)(=O)c2ccc(C)cc2)cc1,0.65,0.436,0.358,1.02,1.49,1.82,1.35,-3.57 (inactive),0.549,0.0623
O=C1O[C@@H](c2ccccc2)[C@@H](c2ccccc2)N2[C@@H](c3ccccc3OCCO)[C@]3(C(=O)Nc4ccc(C#CC5=CCCCC5)cc43)[C@@H](C(=O)O)[C@H]12,0.294,0.416,0.0248,0.627,1.44,0.391,1.1,-1.6 (inactive),0.415,-0.226
CN(C)C(=O)[C@@]1(Cc2ccccc2N=[N+]=[N-])N=C(c2ccc(OCCCO)cc2)O[C@H]1c1ccccc1CN=[N+]=[N-],0.832,2.05,0.0914,0.665,1.56,1.56,1.23,-2.27 (inactive),0.961,0.0274

SMILES,composite z-score [1],composite z-score [2],composite z-score [3],composite z-score [4],composite z-score [5],composite z-score [6],composite z-score [7],z-score [8],composite z-score [9],composite z-score [10]
C=CCN(C(=O)C1N(c2ccc(CCO)cc2)C(=O)C2C(C(=O)O)C3C=CC21O3)C(C)(C)C (stereo not given),1.73,-1.15,-0.243,-2.12,-2.34,-0.367,0.915,0.4 (inactive),-1.08,-0.403
COC(=O)C[C@H]1O[C@]2(C(=O)N(C)c3ccccc32)[C@@H](C)[C@@H]1[Si](C)(C)c1ccc(OC)cc1,-0.352,0.0371,-0.005,0.791,0.146,0.367,1.06,-2.07 (inactive),0.673,-0.0645
COCCOC(=O)N1C(=O)[C@@]2(c3cc(C#CCNC(N)=O)ccc31)[C@H](c1ccccc1OCCO)N1[C@H](c3ccccc3)[C@H](c3ccccc3)OC(=O)[C@H]1[C@@H]2C(=O)NC[C@H](O)c1ccccc1,-0.342,1.27,-0.0083,0.658,0.472,1.54,1.21,-0.163 (inactive),0.512,-0.0672
C=CCc1cccc([C@@H]2[C@@H](C)CC[C@H]3C(=O)N4[C@H](c5cccc(CC=C)c5)[C@@H](C)CC[C@H]4C(=O)N23)c1,0.0575,0.537,-0.0677,0.873,1.07,1.12,0.536,0.313 (inactive),0.56,0.154
C=CCC1=C[C@H]2[C@H]([C@@H]3C=C[C@]2(CC=C)C(=O)[C@]32CO2)[C@@]2(CO2)C1=O,0.076,1.28,-0.034,0.612,0.333,-0.35,0.319,-1.52 (inactive),0.501,0.0542
COc1cc2c(cc1OC)CN(C(=O)[C@H]1[C@@H]3C(=O)O[C@@H](c4ccccc4)[C@@H](c4ccccc4)N3[C@@H](c3ccc(O)cc3)[C@]13C(=O)Nc1ccc(C#CC4(O)CCCCCC4)cc13)CC2,1.75,0.457,0.567,1.12,0.685,2.26,1.33,-0.21 (inactive),2.53,2.29
CN1CCC(CCCO)=CC1C1CC1 (stereo not given),-0.389,1.39,-0.199,-0.856,-1.13,-0.345,0.743,-0.901 (inactive),-0.287,-0.251
C=CCOC(=O)[C@@H]1[C@H]2C(=O)O[C@H](c3ccccc3)[C@H](c3ccccc3)N2[C@H](c2ccc(OCCOC(=O)[C@H]3C[C@H]4C(=O)N5CCC[C@H]5C(=O)N4[C@H]3c3ccc(O)cc3)cc2)[C@@]12C(=O)Nc1ccccc12,-0.536,0.774,-0.0169,0.691,0.742,0.968,1.3,-0.619 (inactive),-0.0007,-0.0994
CCOC(=O)C1=CCC(c2cccc3ccccc23)N(S(=O)(=O)c2ccc(C)cc2)C1 (stereo not given),0.609,-0.0897,0.0346,0.323,1.46,1.21,1.01,-1.05 (inactive),0.95,-0.0237
C=CCc1cccc([C@H]2N[C@H](C(=O)O)CC[C@@H]2C)c1,-0.746,0.604,-0.221,0.502,-0.441,-0.0316,0.519,-0.204 (inactive),-0.099,0.122
CO[C@H]1COC(=O)CC=C[C@@H](C)COC(=O)[C@@H](C)NC(=O)CC=C[C@@H]1C,-1.1,2.24,-0.138,-0.248,-0.604,-0.907,-0.228,-1.88 (inactive),0.219,0.0274
C=CCOC(=O)[C@@H]1[C@H]2C(=O)O[C@H](c3ccccc3)[C@H](c3ccccc3)N2[C@H](c2ccc(OCCOC(=O)[C@H]3C[C@H]4C(=O)N[C@@H](CCCCNC(C)=O)C(=O)N4[C@H]3c3ccc(O)cc3)cc2)[C@@]12C(=O)Nc1ccc(I)cc12,-0.583,0.242,0.0435,0.536,0.5,1.24,1.17,0.46 (inactive),-0.0007,0.158
CN1C2C=C(c3ccc(CO)cc3)C(C3C(=O)N(C(N)=O)C(=O)C32)C1c1cccs1 (stereo not given),0.631,0.056,-0.0566,0.0657,-0.458,0.839,1.27,1.02 (inactive),-0.221,-0.0645
CC(=O)NCCCC[C@@H]1NC(=O)[C@@H]2C[C@H](C(=O)NCc3ccc(F)cc3)[C@H](c3cccc(OCCO)c3)N2C1=O,0.617,-0.0522,-0.0038,0.107,-0.417,1.39,1.36,0.967 (inactive),-0.205,-0.0237
C=C[C@H](OC)[C@@H](OC(=O)Nc1ccc(SC)cc1)c1ccc(OC)c(O)c1,0.687,-0.368,-0.141,-0.748,-0.708,-0.231,0.164,1.2 (inactive),-0.595,-0.0994
COc1ccc([Si](C)(C)[C@H]2[C@H](CC(=O)N3Cc4ccccc4C[C@H]3CO)O[C@@]3(C(=O)N(Cc4cccc(N5CCOC5=O)c4)c4ccccc43)[C@@H]2C)cc1,0.0766,0.882,-0.128,0.157,0.123,0.676,0.95,-2.72 (inactive),0.158,-0.264
